According to PubChem BioAssay AID493087 (The Scripps Research Institute Molecular Screening Center, 2011):
The campaign covered roughly 340,000 compounds. About 240 (0.071%) were called active. The sample as a whole holds a higher share of actives than the screen did. A number with no mark means an inactive call.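 The calls were made as follows: active = activation above the mean of all tested compounds plus 3 SD, set per screening campaign (cut at about 17% in these data); inactive = the rest.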

The molecules below were run against Insulin-degrading enzyme (Homo sapiens) (UniProt P14735) (assay: enhanced cellular IDE Abeta cleavage – fluorescence polarization, HEK cells, FAbeta-B substrate, primary screen (AID 493087)). Conditions: at 5.96 µM, active compounds read high, 0% vehicle, 100% cell-free pure enzyme wells.
Insulin-degrading enzyme (Homo sapiens), sequence (P14735 whole entry, looked up): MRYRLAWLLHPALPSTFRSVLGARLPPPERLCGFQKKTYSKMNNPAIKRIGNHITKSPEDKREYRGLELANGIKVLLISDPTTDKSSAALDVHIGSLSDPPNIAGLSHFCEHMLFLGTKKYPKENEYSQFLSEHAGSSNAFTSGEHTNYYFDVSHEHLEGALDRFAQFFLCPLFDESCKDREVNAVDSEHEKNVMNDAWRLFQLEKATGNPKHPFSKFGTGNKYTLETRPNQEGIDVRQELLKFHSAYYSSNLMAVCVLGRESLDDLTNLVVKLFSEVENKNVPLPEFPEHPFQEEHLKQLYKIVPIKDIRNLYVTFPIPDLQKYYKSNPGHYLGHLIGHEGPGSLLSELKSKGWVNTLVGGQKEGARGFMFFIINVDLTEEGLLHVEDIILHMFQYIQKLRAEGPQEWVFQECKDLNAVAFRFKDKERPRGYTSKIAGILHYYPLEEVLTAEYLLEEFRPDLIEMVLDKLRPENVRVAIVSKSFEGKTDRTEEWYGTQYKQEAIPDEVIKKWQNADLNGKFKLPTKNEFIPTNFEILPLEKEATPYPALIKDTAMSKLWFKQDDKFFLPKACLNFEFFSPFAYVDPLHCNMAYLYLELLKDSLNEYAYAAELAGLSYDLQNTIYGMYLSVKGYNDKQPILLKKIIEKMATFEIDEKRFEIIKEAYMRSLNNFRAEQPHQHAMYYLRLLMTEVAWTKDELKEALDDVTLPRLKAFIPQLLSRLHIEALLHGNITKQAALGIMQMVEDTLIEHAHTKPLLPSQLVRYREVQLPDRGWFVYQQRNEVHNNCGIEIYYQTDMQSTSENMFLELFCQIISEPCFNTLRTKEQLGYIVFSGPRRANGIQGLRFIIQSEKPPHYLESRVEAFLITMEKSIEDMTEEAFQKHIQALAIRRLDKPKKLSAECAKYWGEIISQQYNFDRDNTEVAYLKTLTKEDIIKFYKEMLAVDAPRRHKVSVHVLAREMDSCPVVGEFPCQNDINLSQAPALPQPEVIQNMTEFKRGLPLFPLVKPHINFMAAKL

| SMILES | activation |
| --- | --- |
| CN(C)S(=O)(=O)c1ccc(N2CCCC2=O)c([N+](=O)[O-])c1 | 5.59% |
| O=C(N/C(=C\c1ccc(F)cc1)C(=O)N1CCCCCC1)c1ccccc1 | 5.73% |
| Cn1c(N)c(C(=O)COC(=O)/C=C/c2cccc(C(F)(F)F)c2)c(=O)n(C)c1=O | 4.24% |
| Cc1cccc(N2CCN(C(=O)c3cc4c(=O)[nH]c5ccccc5c4n3C)CC2)c1C | 0.68% |
| Oc1ccc2ccc3cccc[n+]3c2c1 | 26.2% (active) |
| COC(=O)c1c(C)cc(O)c(C)c1O | -0.29% |
| COC(=O)c1sc2[nH]c(=S)n(N)c(=O)c2c1C | 3.84% |
| O=C(NCc1ccncc1)C(=O)NCC1OCCN1S(=O)(=O)c1ccc(Br)cc1 (centres undefined) | 1.15% |
| Cc1noc(C)c1C(=O)OC(C)C(=O)Nc1ccc2c(c1)OCO2 (centres undefined) | 0.42% |
| CN(CC(=O)NC1CCCCC1)S(=O)(=O)c1cccc2cccnc12 | 4.22% |
| CC1CC(C)CN(CCCNC(=O)c2csc3c2CCCCC3)C1 (centres undefined) | 0.64% |
| CC(=O)c1cccc(-n2nnnc2SCC(=O)NNC(=O)C2CCCCC2)c1 | 6.48% |
| NS(=O)(=O)c1ccc(NC2=CC(c3ccc(F)cc3)N(c3ccc(S(N)(=O)=O)cc3)C2=O)cc1 (centres undefined) | 1.07% |
| CCc1nccn1S(=O)(=O)c1cccc([N+](=O)[O-])c1 | 6.7% |
| C#CCOCCOCCOCCNc1nc(N2CCOCC2)nc(N2CCN(C(=O)[C@H](Cc3ccc(O)cc3)n3cc(CCO)nn3)CC2)n1 | -1.07% |
| CN(C(=O)CSc1nnc(C2CC2)n1C)C1CCCc2ccccc21 (centres undefined) | 0.43% |
| COc1ccccc1CC(NC(C)=O)C(=O)NC1CCN(C(=O)Nc2ccccc2Cl)CC1 (centres undefined) | 3.56% |
| CCCC[C@@H]1CN=C(N)N1CCc1cc(C(F)(F)F)cc(C(F)(F)F)c1 | 5.76% |
| N#C/C(=C/c1cccc([N+](=O)[O-])c1)c1nnc2n1CCCCC2 | 1.53% |
| Brc1ccccc1C1Nc2cccc3cccc(c23)N1 | 8.61% |
| CC(C#N)(NC(=O)CN1CCN(S(=O)(=O)c2cc(C(F)(F)F)ccc2Cl)CC1)C1CC1 (centres undefined) | 5.5% |
| COc1cc(Cl)cc(C2NC(=O)NC(C)=C2C(=O)NCc2ccccc2)c1O (centres undefined) | -1.41% |
| CCC(=O)Nc1cccc(C2=NOC3(C2)C[C@@H](C(N)=O)N(C(=O)c2cc([N+](=O)[O-])cc([N+](=O)[O-])c2C)C3)c1 (some centres undefined) | 5.78% |
| Cc1ccc(NC2CCCN(C(=O)CCC3(C)CC3)C2)cc1C (centres undefined) | 3.99% |
